Data on four molecules can be found in PubChem BioAssay.

A short description of test [1]: E. coli DRC41 culture turbidity changes, primary screen, E. coli filamentation inducer project, strain DRC41, OD650, 48 h (AID 1152).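 Also: E. coli MC1000 strain DRC41 lacking acrAB efflux pump and sulA.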 The conditions noted are these: E. coli DRC41 (acrAB sulA), higher = more signal, called active from +8 up or from −8 down.
A short description of test [2]: small-molecule binders of probe aLefty1, primary screen, biochemical, small-molecule microarray, 635/667 nm fluorescence (AID 1153).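 Also: score merges spot fluorescence with signal-to-noise ratio from the scanned slide images.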 The conditions noted are these: higher = more signal.
Test [3] in a line: PSAC antagonists in infected red cells, primary screen, cell-based, P. falciparum Indochina, OD700, 1 h (AID 1154). The conditions noted are these: P. falciparum Indochina infected RBC osmotic lysis, higher = more signal, called active from +8 up or from −8 down.
Test [4] in a line: PSAC antagonists in infected red cells, primary screen, cell-based, P. falciparum Indochina, OD700, 2 h (AID 1155).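 Also: lysis reports solute entry through the parasite surface anion channel PSAC; channel blockers reduce lysis of infected cells.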 The conditions noted are these: P. falciparum Indochina infected erythrocytes, osmotic lysis OD700; higher = more signal, called active from +8 up or from −8 down.
A short description of test [5]: osmotic lysis modulators in infected erythrocytes, primary screen, PSAC antagonist project, cell-based, P. falciparum Indochina, OD700, 3 h (AID 1156). The conditions noted are these: higher = more signal, called active from +8 up or from −8 down.
Test [6] is described as follows: PSAC antagonists in infected red cells, primary screen, cell-based, P. falciparum Indochina, OD700, 18 h (AID 1157). The conditions noted are these: P. falciparum Indochina infected erythrocytes, osmotic lysis OD700, 18 h; higher = more signal, called active from +8 up or from −8 down.
A short description of test [7]: modulators of S6 phosphorylation in cells, primary screen, cell-based, A549, cytoblot, luminescence, serum-stimulated (AID 1158).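 Also: serum-stimulated A549 lung adenocarcinoma cells; signal is phosphorylated S6 detected by cytoblot immunostaining with HRP secondary.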 The conditions noted are these: A549 phospho-S6 cytoblot, 5 h, higher = more signal.
Test [8] addresses NADPH oxidase 2 (Homo sapiens) (UniProt P04839). As to the kind of experiment: NOX2-dependent H2O2 signal modulators, primary screen, NOX inhibitor project, cell-based, HEK293-NOX2, PMA-stimulated, Amplex Red fluorescence (AID 1159). Also: test concentration not given here. The conditions noted are these: 45 min, higher = more signal, called active from +8 up or from −8 down.
The target in test [9] is NADPH oxidase 4 (Homo sapiens) (UniProt Q9NPH5). As to the kind of experiment: NOX4-dependent H2O2 signal modulators, primary screen, NOX inhibitor project, cell-based, HEK293-NOX4, tetracycline-induced, Amplex Red fluorescence (AID 1160). The conditions noted are these: 45 min, higher = more signal, called active from +8 up or from −8 down.
Sequence of NADPH oxidase 4 (Homo sapiens) (Q9NPH5 whole entry, looked up): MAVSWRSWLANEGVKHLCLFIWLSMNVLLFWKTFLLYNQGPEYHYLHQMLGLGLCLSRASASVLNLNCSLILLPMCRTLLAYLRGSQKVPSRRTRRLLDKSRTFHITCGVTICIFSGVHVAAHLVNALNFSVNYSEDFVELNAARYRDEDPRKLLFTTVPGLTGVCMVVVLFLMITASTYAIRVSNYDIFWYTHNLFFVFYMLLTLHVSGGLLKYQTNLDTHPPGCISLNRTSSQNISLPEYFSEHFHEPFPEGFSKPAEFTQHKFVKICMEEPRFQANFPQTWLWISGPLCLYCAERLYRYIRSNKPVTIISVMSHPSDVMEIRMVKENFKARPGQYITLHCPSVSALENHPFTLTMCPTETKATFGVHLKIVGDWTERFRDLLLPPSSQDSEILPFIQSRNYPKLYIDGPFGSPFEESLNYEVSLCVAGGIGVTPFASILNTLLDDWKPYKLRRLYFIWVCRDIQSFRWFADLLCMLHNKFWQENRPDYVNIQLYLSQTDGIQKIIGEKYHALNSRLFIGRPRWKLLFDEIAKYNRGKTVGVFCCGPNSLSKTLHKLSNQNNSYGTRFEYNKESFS
Test [10] addresses NADPH oxidase 5 (Homo sapiens) (UniProt Q96PH1). As to the kind of experiment: NOX5-dependent H2O2 signal modulators, primary screen, NOX inhibitor project, cell-based, HEK293-NOX5, Amplex Red fluorescence (AID 1161). To be noted: HEK293-NOX5, ionomycin, 45 min, higher = more signal.
A short description of test [11]: A549 cell viability effects, profiling panel, calcein-AM fluorescence, 48 h, basal (AID 1162). Also: test concentration not given here. The conditions noted are these: higher = more signal.
A short description of test [12]: adipocyte viability effects, profiling panel, cell-based, 3T3-L1 adipocytes, calcein-AM fluorescence, 48 h, basal (AID 1163). Also: test concentration not given here. The conditions noted are these: 3T3-L1 adipocytes viability, higher = more signal.
A short description of test [13]: HepG2 cell viability effects, profiling panel, calcein-AM fluorescence, 48 h, basal (AID 1164). Also: test concentration not given here. To be noted: higher = more signal.
Test [14] can be described thus: MM1S cell viability effects, profiling panel, calcein-AM fluorescence, 48 h, basal (AID 1165).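 Also: viability of MM1S multiple myeloma cells under basal unstimulated conditions; test concentration not given here.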 The conditions noted are these: higher = more signal.
Test [15] can be described thus: basal RPMI8226 viability, no added stimulus, profiling panel, cell-based, calcein-AM fluorescence, 48 h, PK04 Diversity Set (AID 1166).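 Also: cells grown under basal conditions without added stimulus; test concentration not given here.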 The conditions noted are these: RPMI8226 myeloma viability, higher = more signal.
The nature of test [16]: basal HepG2 mitochondrial membrane potential changes, profiling panel, cell-based, JC-1 fluorescence, 24 h, 100 nL compound (AID 1167). Also: test concentration not given here. The conditions noted are these: higher = more signal.
A short description of test [17]: basal 3T3-L1 adipocyte mitochondrial potential changes, profiling panel, cell-based, JC-1 fluorescence, 3T3-L1 adipocytes, 24 h, 100 nL compound (AID 1168). Also: test concentration not given here. The conditions noted are these: JC-1 mitochondrial fluorescence, higher = more signal, called active from +8 up or from −8 down.
Test [18] in a line: basal RPMI8226 mitochondrial membrane potential changes, profiling panel, cell-based, JC-1 fluorescence, 24 h, 100 nL compound (AID 1169). Also: test concentration not given here. The conditions noted are these: RPMI8226 myeloma, JC-1 mitochondrial potential fluorescence, higher = more signal.
Test [19] in a line: basal MM1S mitochondrial membrane potential changes, profiling panel, cell-based, JC-1 fluorescence, 24 h, 100 nL compound (AID 1170). Also: test concentration not given here. The conditions noted are these: higher = more signal.
A short description of test [20]: A549 lung cancer cell viability effects, profiling panel, resazurin fluorescence, 24 h, PK04 Diversity Set (AID 1171). Also: test concentration not given here. The conditions noted are these: higher = more signal, called active from +8 up or from −8 down.

Activity calls are given as the source filed them.

Sequence of NADPH oxidase 2 (Homo sapiens) (P04839 whole entry, looked up): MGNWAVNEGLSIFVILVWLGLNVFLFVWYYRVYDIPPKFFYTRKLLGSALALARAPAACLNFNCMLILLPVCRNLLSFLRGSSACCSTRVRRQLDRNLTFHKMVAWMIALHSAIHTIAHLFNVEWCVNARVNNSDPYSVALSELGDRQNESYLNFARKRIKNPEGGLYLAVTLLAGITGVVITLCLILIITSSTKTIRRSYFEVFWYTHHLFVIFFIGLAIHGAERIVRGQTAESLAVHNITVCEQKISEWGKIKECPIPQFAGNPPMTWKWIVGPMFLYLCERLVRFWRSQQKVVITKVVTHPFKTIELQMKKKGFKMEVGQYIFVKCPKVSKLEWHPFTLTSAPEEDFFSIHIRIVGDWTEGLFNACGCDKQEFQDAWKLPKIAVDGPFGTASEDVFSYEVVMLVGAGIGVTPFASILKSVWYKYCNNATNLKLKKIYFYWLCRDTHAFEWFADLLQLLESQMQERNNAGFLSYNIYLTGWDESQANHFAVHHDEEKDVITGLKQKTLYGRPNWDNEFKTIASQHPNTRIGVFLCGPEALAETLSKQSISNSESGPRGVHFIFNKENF
Sequence of NADPH oxidase 5 (Homo sapiens) (Q96PH1 whole entry, looked up): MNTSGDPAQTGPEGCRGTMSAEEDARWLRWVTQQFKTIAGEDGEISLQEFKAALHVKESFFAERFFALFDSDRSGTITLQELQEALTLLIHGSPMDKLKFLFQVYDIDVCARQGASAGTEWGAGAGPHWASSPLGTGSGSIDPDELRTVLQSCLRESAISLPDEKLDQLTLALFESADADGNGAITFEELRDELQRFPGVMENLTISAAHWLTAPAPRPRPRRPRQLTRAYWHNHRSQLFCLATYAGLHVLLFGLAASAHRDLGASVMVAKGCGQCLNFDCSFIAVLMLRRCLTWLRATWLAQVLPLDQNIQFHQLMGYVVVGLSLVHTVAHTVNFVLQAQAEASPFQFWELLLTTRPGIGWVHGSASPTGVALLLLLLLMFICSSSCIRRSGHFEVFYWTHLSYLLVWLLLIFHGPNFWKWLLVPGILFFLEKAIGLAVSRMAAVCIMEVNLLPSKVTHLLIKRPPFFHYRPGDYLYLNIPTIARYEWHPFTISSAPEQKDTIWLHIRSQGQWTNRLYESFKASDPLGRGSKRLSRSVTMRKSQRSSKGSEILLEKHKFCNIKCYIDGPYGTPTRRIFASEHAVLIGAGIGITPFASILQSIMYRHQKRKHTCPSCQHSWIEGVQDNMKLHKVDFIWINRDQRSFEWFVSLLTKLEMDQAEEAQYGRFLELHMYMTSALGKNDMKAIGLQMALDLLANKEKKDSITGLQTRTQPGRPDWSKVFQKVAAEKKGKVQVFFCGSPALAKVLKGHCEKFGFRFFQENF

As for `COc1c(C)cc(-c2cc3c(c(-c4ccc(Oc5ccccc5)cc4)n2)[Si](C(C)C)(C(C)C)OC3)cc1C`, the z-score in test [1] was -1.42 (inactive); in [3], 0.219 (inactive); in [4] it was 0.603 (inactive); in test [5], 0.392 (inactive); in test [6] it was 0.63 (inactive); in test [7], -0.817. The z-score in [8] was -0.445 (inactive); in [9], 0.722 (inactive); in [10] it was -0.958; in test [11] it was -0.342; in test [12], -0.616; in test [13] it was 0.285. In addition, the z-score in test [14] is -0.66; in test [15], -0.11; in test [16], -1.3; in [17], -0.528 (inactive); in test [18], 0.103; in test [19], 0.0963. Also, the z-score in test [20] is 0.624 (inactive). Further, the composite z-score in [2] came to 0.13.

Regarding `CC(C)N1CC=CC23O[C@@H]4C=CCOC(=O)[C@@H]4[C@H]2C(=O)N(CCO)[C@@H]3C1=O` (stereo not given in full), the z-score in test [1] is 0.759 (inactive); in test [3], -0.0173 (inactive); in test [4], 0.257 (inactive); in test [5], -0.288 (inactive); in test [6] it was 0.6 (inactive); in test [7], 0.121. The z-score in [8] is 0.603 (inactive); in [9], 0.865 (inactive); in test [10], 0.913; in test [11], -0.237; in [12] it was 0.253; in test [13], -0.166. In addition, the z-score in test [14] was 1.07; in test [15], -0.761; in test [16], -0.38; in test [17] it was 0.0611 (inactive); in test [18] it was 0.223; in [19] it was -0.797. The z-score in test [20] is 0.336 (inactive). Also, the composite z-score in [2] is -0.0559.

For the molecule `CCCNC(=O)[C@@H]1c2ccccc2C(=O)N(Cc2ccccc2)[C@H]1c1ccc(CO)cc1`, the z-score in test [1] is -0.731 (inactive); in test [3] it was 1.36 (inactive); in test [4] it was -0.325 (inactive); in [5], 1.41 (inactive); in [6], 0.0842 (inactive); in test [7], 0.0533. Further, the z-score in [8] is -0.802 (inactive); in test [9], -1.63 (inactive); in test [10] it was -2.53; in test [11] it was 0.756; in test [12], 1.38; in test [13], 0.817. In addition, the z-score was -0.183 in [14]; 0.502 in test [15]; 2.12 in test [16]; -1.28 (inactive) in test [17]; -0.681 in test [18]; -0.549 in [19]. In [20], the z-score is 0.528 (inactive). In addition, the composite z-score in test [2] is -0.0508.

Consider `CC(C)C(=C=CC[C@@H](O)c1ccccc1OCCO)C[C@@H](O)c1ccccn1`, for which the z-score in test [1] was -0.258 (inactive); in [3], 6.05 (inactive); in test [4], 1.2 (inactive); in [5], 0.611 (inactive); in [6] it was 0.774 (inactive); in [7], -0.632. Moreover, the z-score in test [8] is 0.216 (inactive); in test [9], -0.725 (inactive); in test [10], -1.6; in test [11] it was -0.158; in [12], 0.0388; in test [13] it was -0.0925. Besides, the z-score in [14] is -0.757; in test [15], 0.0845; in test [16] it was -0.687; in [17], -0.425 (inactive); in test [18], -0.0863; in [19], -0.0458. Moreover, the z-score in [20] was 0.248 (inactive). The same molecule registered a composite z-score in [2] of 0.0437.
